# Measured values as given in PubChem BioAssay (NCI).
# The panel holds about 79,000 compounds, 15% with a hit somewhere; the sample as a whole holds those more often. Unmarked numbers belong to inactive results. The source made the active and inactive calls. Rule as the data show it: active = growth inhibition above about 70%; inactive = the rest.
# Tests used:
# [1] = NCI Yeast Anticancer Drug Screen. Data for the rad52 strain (AID 147);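 also: 0% = growth of vehicle-treated control cultures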; conditions: S. cerevisiae rad52 mutant growth inhibition, active compounds read high
# Summary of the method: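 Yeast strain carrying a DNA damage repair alteration was exposed to test compounds. Growth inhibition was measured relative to vehicle-treated controls.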
# [2] = NCI Yeast Anticancer Drug Screen. Data for the rad50EPP+ strain (AID 151);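 also: 0% = growth of vehicle-treated control cultures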; conditions: S. cerevisiae rad50 mutant strain, active compounds read high
# Summary of the method: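 Yeast strain carrying rad50 alteration (rad50EPP+) exposed to compounds; growth inhibition measured relative to vehicle-treated controls.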
# [3] = NCI Yeast Anticancer Drug Screen. Data for the mgt1 strain (AID 153); conditions: S. cerevisiae mgt1 mutant growth inhibition, active compounds read high
# Summary of the method: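 Yeast mgt1 strain (DNA repair/cell-cycle alteration panel) exposed to compounds; growth inhibition measured relative to vehicle-treated controls.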
# [4] = NCI Yeast Anticancer Drug Screen. Data for the rad50 strain (AID 155);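 also: 0% = growth of vehicle-only cultures of the same strain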; conditions: S. cerevisiae rad50 strain growth inhibition, active compounds read high
# Summary of the method: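 Inhibition values express reduced yeast growth in compound-treated cultures relative to vehicle-treated controls.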
# [5] = NCI Yeast Anticancer Drug Screen. Data for the mec2-1 strain (AID 157); conditions: S. cerevisiae mec2-1 strain, active compounds read high
# Summary of the method: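 mec2-1 yeast strain, carrying an alteration in DNA damage repair or cell cycle control, was exposed to compounds; growth inhibition was measured relative to vehicle-treated controls.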
# [6] = NCI Yeast Anticancer Drug Screen. Data for the sgs1 mgt1 strain (AID 161);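 also: 0% = growth of cultures given vehicle only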; conditions: S. cerevisiae sgs1 mgt1 strain, active compounds read high
# Summary of the method: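 Compounds are added to genetically altered yeast, and growth is compared with cultures given vehicle alone to give percent inhibition.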
# [7] = NCI Yeast Anticancer Drug Screen. Data for the CLN2oe strain (AID 163);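 also: 0% = growth of vehicle-only control cultures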; conditions: S. cerevisiae CLN2oe strain, active compounds read high
# Summary of the method: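 Yeast cells carrying a defined cell-cycle control alteration were exposed to test compounds. Growth inhibition was scored against vehicle-treated control cultures.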
# [8] = NCI Yeast Anticancer Drug Screen. Data for the cln2 rad14 strain (AID 165);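 also: 0% = growth equal to vehicle treated cultures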; conditions: S. cerevisiae cln2 rad14 strain, active compounds read high
# Summary of the method: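 Yeast carrying cln2 and rad14 alterations (cell cycle control and DNA damage repair) were exposed to compounds. Growth inhibition was measured against vehicle-treated controls.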
# [9] = NCI Yeast Anticancer Drug Screen. Data for the bub3 strain (AID 167); conditions: S. cerevisiae bub3 mutant strain, active compounds read high
# Summary of the method: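 Steps: expose the mutant yeast strain to compound; grow alongside vehicle-treated cultures; measure growth; express inhibition against the vehicle cultures.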
# [10] = NCI Yeast Anticancer Drug Screen. Data for the wt2 strain (AID 169);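 also: 0% = growth of vehicle-treated yeast cultures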; conditions: S. cerevisiae wt2 strain growth inhibition, active compounds read high
# Summary of the method: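 Yeast cells were exposed to test compounds, and growth inhibition was measured relative to vehicle-treated controls.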
# [11] = NCI Yeast Anticancer Drug Screen. Data for the mlh1 strain (AID 171);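 also: 0% = growth of vehicle-treated control cultures of the same strain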; conditions: S. cerevisiae mlh1 strain growth inhibition, active compounds read high
# Summary of the method: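 Yeast carrying a defined genetic alteration in DNA damage repair or cell cycle control were exposed to test compounds. Growth inhibition was measured relative to vehicle-treated controls.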
# [12] = NCI Yeast Anticancer Drug Screen. Data for the sgs1 strain (AID 173);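 also: 0% = growth of vehicle-only control cultures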; conditions: S. cerevisiae sgs1 mutant, active compounds read high
# Summary of the method: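 Yeast mutant strains carrying defined defects in DNA damage repair or cell cycle control were exposed to test compounds. Growth inhibition was scored against vehicle-treated controls.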
# [13] = NCI Yeast Anticancer Drug Screen. Data for the mlh1 rad18 strain (AID 175); conditions: S. cerevisiae mlh1 rad18 strain growth inhibition, active compounds read high
# Summary of the method: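 Growth inhibition of the yeast strain was measured after compound exposure and expressed relative to vehicle-treated controls. The strain carries defined defects in DNA damage repair.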
# [14] = NCI Yeast Anticancer Drug Screen. Data for the rad18 strain (AID 177); conditions: S. cerevisiae rad18 mutant growth inhibition, active compounds read high
# Summary of the method: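 Yeast carrying a defined DNA damage repair alteration were exposed to compounds. Growth inhibition was expressed relative to vehicle-treated controls.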
# [15] = NCI Yeast Anticancer Drug Screen. Data for the rad14 strain (AID 159);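 also: 0% = growth of vehicle-treated control cultures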; conditions: S. cerevisiae rad14 strain growth inhibition, active compounds read high
# Summary of the method: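 A mutant yeast strain defective in DNA damage repair is treated with compound; inhibition of its growth is scored against untreated, vehicle-exposed cultures.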
# [16] = at 5.0 µM (retest, dose inferred, filed as 0.5)
# [17] = at 50.0 µM (retest, dose inferred, filed as 5.0)
smiles,measurement,setting,value
N#CC1OB(O)c2ccccc21 (stereo unspecified),growth inhibition,[1]; at 1.2 µM,-9%
same,growth inhibition,[1]; at 3.7 µM,-6%
same,growth inhibition,[1]; at 11.0 µM,-5%
same,growth inhibition,[1]; at 33.0 µM,-5%
same,growth inhibition,[1]; at 100.0 µM,3%
same,growth inhibition,[2]; at 1.2 µM,-2%
same,growth inhibition,[2]; at 3.7 µM,4%
same,growth inhibition,[2]; at 11.0 µM,4%
same,growth inhibition,[2]; at 33.0 µM,17%
same,growth inhibition,[2]; at 100.0 µM,26%
same,growth inhibition,[3]; at 1.2 µM,-7%
same,growth inhibition,[3]; at 3.7 µM,-4%
same,growth inhibition,[3]; at 11.0 µM,-2%
same,growth inhibition,[3]; at 33.0 µM,0%
same,growth inhibition,[3]; at 100.0 µM,-3%
same,growth inhibition,[4]; at 1.2 µM,-13%
same,growth inhibition,[4]; at 3.7 µM,-10%
same,growth inhibition,[4]; [16],-126%
same,growth inhibition,[4]; at 11.0 µM,4%
same,growth inhibition,[4]; at 33.0 µM,10%
same,growth inhibition,[4]; [17],81% (active)
same,growth inhibition,[4]; at 50.0 µM,58.2%
same,growth inhibition,[4]; at 100.0 µM,11%
same,growth inhibition,[5]; at 1.2 µM,1%
same,growth inhibition,[5]; at 3.7 µM,0%
same,growth inhibition,[5]; [16],-51%
same,growth inhibition,[5]; at 11.0 µM,3%
same,growth inhibition,[5]; at 33.0 µM,1%
same,growth inhibition,[5]; [17],-27%
same,growth inhibition,[5]; at 50.0 µM,27.9%
same,growth inhibition,[5]; at 100.0 µM,-7%
same,growth inhibition,[6]; [16],-61%
same,growth inhibition,[6]; [17],-2%
same,growth inhibition,[6]; at 50.0 µM,27.1%
same,growth inhibition,[7]; at 1.2 µM,0%
same,growth inhibition,[7]; at 3.7 µM,-2%
same,growth inhibition,[7]; at 11.0 µM,1%
same,growth inhibition,[7]; at 33.0 µM,-7%
same,growth inhibition,[7]; at 100.0 µM,-2%
same,growth inhibition,[8]; [16],-57%
same,growth inhibition,[8]; [17],-42%
same,growth inhibition,[8]; at 50.0 µM,21%
same,growth inhibition,[9]; at 1.2 µM,-11%
same,growth inhibition,[9]; at 3.7 µM,-10%
same,growth inhibition,[9]; [16],-64%
same,growth inhibition,[9]; at 11.0 µM,-6%
same,growth inhibition,[9]; at 33.0 µM,-10%
same,growth inhibition,[9]; [17],-36%
same,growth inhibition,[9]; at 50.0 µM,69.7%
same,growth inhibition,[9]; at 100.0 µM,-4%
same,growth inhibition,[10]; at 1.2 µM,0%
same,growth inhibition,[10]; at 3.7 µM,0%
same,growth inhibition,[10]; at 11.0 µM,-1%
same,growth inhibition,[10]; at 33.0 µM,-2%
same,growth inhibition,[10]; at 100.0 µM,-2%
same,growth inhibition,[11]; at 1.2 µM,7%
same,growth inhibition,[11]; at 3.7 µM,-5%
same,growth inhibition,[11]; at 11.0 µM,-6%
same,growth inhibition,[11]; at 33.0 µM,-6%
same,growth inhibition,[11]; at 100.0 µM,-7%
same,growth inhibition,[12]; at 1.2 µM,1%
same,growth inhibition,[12]; at 3.7 µM,1%
same,growth inhibition,[12]; at 11.0 µM,2%
same,growth inhibition,[12]; at 33.0 µM,1%
same,growth inhibition,[12]; at 100.0 µM,1%
same,growth inhibition,[13]; [16],-115%
same,growth inhibition,[13]; [17],7%
same,growth inhibition,[13]; at 50.0 µM,60.9%
same,growth inhibition,[14]; at 1.2 µM,-4%
same,growth inhibition,[14]; at 3.7 µM,-1%
same,growth inhibition,[14]; at 11.0 µM,1%
same,growth inhibition,[14]; at 33.0 µM,2%
same,growth inhibition,[14]; at 100.0 µM,6%
Cc1cccc2c1C1c3c(C)cccc3C(CC(=O)O)CC1CC2 (stereo unspecified),growth inhibition,[1]; at 1.2 µM,13%
same,growth inhibition,[1]; at 3.7 µM,92% (active)
same,growth inhibition,[1]; at 11.0 µM,97% (active)
same,growth inhibition,[1]; at 33.0 µM,95% (active)
same,growth inhibition,[1]; at 100.0 µM,88% (active)
same,growth inhibition,[2]; at 1.2 µM,15%
same,growth inhibition,[2]; at 3.7 µM,25%
same,growth inhibition,[2]; at 11.0 µM,53%
same,growth inhibition,[2]; at 33.0 µM,66%
same,growth inhibition,[2]; at 100.0 µM,48%
same,growth inhibition,[4]; at 1.2 µM,13%
same,growth inhibition,[4]; at 3.7 µM,90% (active)
same,growth inhibition,[4]; [16],22%
same,growth inhibition,[4]; at 11.0 µM,97% (active)
same,growth inhibition,[4]; at 33.0 µM,93% (active)
same,growth inhibition,[4]; [17],96% (active)
same,growth inhibition,[4]; at 50.0 µM,99% (active)
same,growth inhibition,[4]; at 100.0 µM,85% (active)
same,growth inhibition,[5]; at 1.2 µM,5%
same,growth inhibition,[5]; at 3.7 µM,61%
same,growth inhibition,[5]; [16],8%
same,growth inhibition,[5]; at 11.0 µM,98% (active)
same,growth inhibition,[5]; at 33.0 µM,96% (active)
same,growth inhibition,[5]; [17],98% (active)
same,growth inhibition,[5]; at 50.0 µM,99% (active)
same,growth inhibition,[5]; at 100.0 µM,90% (active)
same,growth inhibition,[15]; at 1.2 µM,5%
same,growth inhibition,[15]; at 3.7 µM,83% (active)
same,growth inhibition,[15]; at 11.0 µM,98% (active)
same,growth inhibition,[15]; at 33.0 µM,95% (active)
same,growth inhibition,[15]; at 100.0 µM,90% (active)
same,growth inhibition,[6]; [16],11%
same,growth inhibition,[6]; [17],98% (active)
same,growth inhibition,[6]; at 50.0 µM,99.5% (active)
same,growth inhibition,[7]; at 1.2 µM,16%
same,growth inhibition,[7]; at 3.7 µM,90% (active)
same,growth inhibition,[7]; at 11.0 µM,99% (active)
same,growth inhibition,[7]; at 33.0 µM,94% (active)
same,growth inhibition,[7]; at 100.0 µM,88% (active)
same,growth inhibition,[8]; [16],6%
same,growth inhibition,[8]; [17],98% (active)
same,growth inhibition,[8]; at 50.0 µM,98.8% (active)
same,growth inhibition,[9]; at 1.2 µM,10%
same,growth inhibition,[9]; at 3.7 µM,71% (active)
same,growth inhibition,[9]; [16],6%
same,growth inhibition,[9]; at 11.0 µM,97% (active)
same,growth inhibition,[9]; at 33.0 µM,95% (active)
same,growth inhibition,[9]; [17],96% (active)
same,growth inhibition,[9]; at 50.0 µM,98.8% (active)
same,growth inhibition,[9]; at 100.0 µM,87% (active)
same,growth inhibition,[10]; at 1.2 µM,5%
same,growth inhibition,[10]; at 3.7 µM,60%
same,growth inhibition,[10]; at 11.0 µM,98% (active)
same,growth inhibition,[10]; at 33.0 µM,96% (active)
same,growth inhibition,[10]; at 100.0 µM,90% (active)
same,growth inhibition,[11]; at 1.2 µM,6%
same,growth inhibition,[11]; at 3.7 µM,71% (active)
same,growth inhibition,[11]; at 11.0 µM,98% (active)
same,growth inhibition,[11]; at 33.0 µM,97% (active)
same,growth inhibition,[11]; at 100.0 µM,90% (active)
same,growth inhibition,[12]; at 1.2 µM,10%
same,growth inhibition,[12]; at 3.7 µM,75% (active)
same,growth inhibition,[12]; at 11.0 µM,98% (active)
same,growth inhibition,[12]; at 33.0 µM,96% (active)
same,growth inhibition,[12]; at 100.0 µM,92% (active)
same,growth inhibition,[13]; [16],7%
same,growth inhibition,[13]; [17],97% (active)
same,growth inhibition,[13]; at 50.0 µM,99.2% (active)
same,growth inhibition,[14]; at 1.2 µM,11%
same,growth inhibition,[14]; at 3.7 µM,69%
same,growth inhibition,[14]; at 11.0 µM,98% (active)
same,growth inhibition,[14]; at 33.0 µM,95% (active)
same,growth inhibition,[14]; at 100.0 µM,88% (active)
